# Several values for one entry are separate records, joined by “and”; a condition that tells them apart may be missing. Equal values may be shown once. Results filed as inconclusive are left out. Values without a mark were called inactive. Activity calls are given as the source filed them. Calls come from the whole dose curve; as a rule, active = well fitted cell-killing curve with a large enough effect; inconclusive = small, poorly fitted or top-dose-only effect, or effect the other way; inactive = flat fitted curve, though single readings scatter.
# Test system: OV90
# Assay: Primary qHTS to identify gynecologic anti-cancer compounds using libraries of approved drugs and bioactive compounds (AID 1345084); note: nearly all actives have a fitted effect of over 55% in size
# Conditions: Gynecologic cancer cell panel viability, ATPlite luminescence, 48 h; series mostly up to 57.5 µM; activity change, negative = cytotoxicity: at the top concentration
# How it was run: (§1)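 Cell viability after 48 h drug treatment, ATPlite luminescence readout; five doses.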
# % is set by controls: 0 for no effect and ±100 for the full control effect; potency is the fitted concentration of half-maximal effect.
Structure (SMILES),"activity change, negative = cytotoxicity",Potency
CC(=O)O[C@@H]1[C@H](O[C@@H]2OC[C@](O)(CO)[C@H]2O)[C@@H](O[C@@H]2O[C@@H](C)[C@H](O)[C@@H](O)[C@H]2O)[C@H](OC(=O)[C@]23CCC(C)(C)C[C@H]2C2=CCC4[C@@]5(C)C[C@H](O)[C@H](O[C@@H]6O[C@H](C(=O)O)[C@@H](O)[C@H](O)[C@H]6O)[C@@](C)(C(=O)O)C5CC[C@@]4(C)[C@]2(C)CC3)O[C@@H]1C (stereo partly drawn),0.243% [at 11.6 µM],–
Nc1ccn([C@@H]2C(F)=C(CO)[C@@H](O)[C@H]2O)c(=O)n1,-17%,–
Cc1nnc(C(C)C)n1C1CC2CCC(C1)N2CCC(NC(=O)C1CCC(F)(F)CC1)c1ccccc1 (stereo not drawn),8.29%,–
COC1CCCC/C(C)=C/C2C=C(C)C(C)C3C(CC(C)C)NC(=O)C23C(=O)C1 (stereo not drawn),-0.0687% [at 25.3 µM],–
CON(C)C(=O)N1N=C(c2cc(F)ccc2F)S[C@@]1(CCCN)c1ccccc1,-14.4%,–
COc1cc2c(Nc3ccc(Cl)c(Cl)c3F)ncnc2cc1OCC1C[C@@H]2CN(C)C[C@@H]2C1 (stereo partly drawn),–,20000 nM (active)
CN1CCC(c2c[nH]c3ccc(NC(=O)c4ccc(F)cc4)cc23)CC1,-0.0054%,–
C=C1CCC2C(C)(C)CC(=O)CC2(C)C1CCC(C)CCOC(C)=O (stereo not drawn),2.82% [at 38.5 µM],–
CCC(=O)O[C@]1(C(=O)CCl)[C@@H](C)C[C@H]2[C@@H]3C[C@H](F)C4=CC(=O)C=C[C@]4(C)[C@@]3(F)[C@@H](O)C[C@@]21C,-6.76%,–
Nc1c(Br)cc(Br)cc1CNC1CCC(O)CC1 (stereo not drawn),-5.48%,–
C=CCc1ccc(O[C@@H]2O[C@H](CO)[C@@H](O)[C@H](O)[C@H]2O)c(OC)c1,10.5% [at 38.5 µM],–
COc1cc(N2CCC(N(C)C)CC2)ccc1Nc1ncc(Cl)c(Nc2ccccc2P(C)(C)=O)n1,–,1580 nM (active)
Cc1nc2c(-c3cnc(N)nc3)nc(N3CCOCC3)nc2n1C(C)C,–,1120 nM (active)
CC1=CC(=O)C[C@H]2[C@@H]1CC[C@@H](C)[C@]21CO[C@H](c2ccoc2)C1=O,-3.5% [at 38.5 µM],–
NS(=O)(=O)OC[C@@H]1C[C@@H](n2ccc3c(N[C@H]4CCc5ccccc54)ncnc32)C[C@@H]1O,-30.9%,–
CC(C)C1(O[C@@H]2O[C@H](CO)[C@@H](O)[C@H](O)[C@H]2O)CC=C(CO)CC1 (stereo partly drawn),0.486% [at 38.5 µM],–
Cc1cc(C)c(S(=O)(=O)N(Cc2ccc(-c3cccc(S(C)(=O)=O)c3)cc2)Cc2ccc(C(F)(F)F)o2)c(C)c1,15.3%,–
CCc1nc(C(N)=O)c(Nc2ccc(N3CCC(N4CCN(C)CC4)CC3)c(OC)c2)nc1NC1CCOCC1,-26.8% [at 38.5 µM],–

# Test system: PA-1
# Assay: as above
# Conditions: Gynecologic cancer cell panel viability, ATPlite luminescence, 48 h; series mostly up to 57.5 µM; activity change, negative = cytotoxicity: at the top concentration
# How it was run: as §1
Structure (SMILES),"activity change, negative = cytotoxicity",Potency
CC(=O)O[C@@H]1[C@H](O[C@@H]2OC[C@](O)(CO)[C@H]2O)[C@@H](O[C@@H]2O[C@@H](C)[C@H](O)[C@@H](O)[C@H]2O)[C@H](OC(=O)[C@]23CCC(C)(C)C[C@H]2C2=CCC4[C@@]5(C)C[C@H](O)[C@H](O[C@@H]6O[C@H](C(=O)O)[C@@H](O)[C@H](O)[C@H]6O)[C@@](C)(C(=O)O)C5CC[C@@]4(C)[C@]2(C)CC3)O[C@@H]1C (stereo partly drawn),-6.11% [at 11.6 µM],–
CNC(=O)c1ccc(Nc2ncc(C(F)(F)F)c(NCc3nccnc3N(C)S(C)(=O)=O)n2)cc1,–,4.47 µM (active)
Nc1ccn([C@@H]2C(F)=C(CO)[C@@H](O)[C@H]2O)c(=O)n1,–,2.24 µM (active)
Cc1nnc(C(C)C)n1C1CC2CCC(C1)N2CCC(NC(=O)C1CCC(F)(F)CC1)c1ccccc1 (stereo not drawn),15.9%,–
COC1CCCC/C(C)=C/C2C=C(C)C(C)C3C(CC(C)C)NC(=O)C23C(=O)C1 (stereo not drawn),2.71% [at 25.3 µM],–
CN1CCC(c2c[nH]c3ccc(NC(=O)c4ccc(F)cc4)cc23)CC1,7.67%,–
NCc1ccc(OCCCc2sc(-c3ccc4c(c3)/C(=N/Nc3nc5ccccc5s3)CCC4)nc2C(=O)O)cc1,0.239%,–
O=C(O)C[C@H](O)C[C@H](O)/C=C/c1c(C2CC2)nc2ccccc2c1-c1ccc(F)cc1,–,10 µM (active)
C=C1CCC2C(C)(C)CC(=O)CC2(C)C1CCC(C)CCOC(C)=O (stereo not drawn),4.78% [at 38.5 µM],–
CCC(=O)O[C@]1(C(=O)CCl)[C@@H](C)C[C@H]2[C@@H]3C[C@H](F)C4=CC(=O)C=C[C@]4(C)[C@@]3(F)[C@@H](O)C[C@@]21C,5.68%,–
Nc1c(Br)cc(Br)cc1CNC1CCC(O)CC1 (stereo not drawn),-20.8%,–
C=CCc1ccc(O[C@@H]2O[C@H](CO)[C@@H](O)[C@H](O)[C@H]2O)c(OC)c1,14.7% [at 38.5 µM],–
CN(C)C/C=C/C(=O)Nc1ccc(C(=O)Nc2cccc(Nc3ncc(Cl)c(-c4c[nH]c5ccccc45)n3)c2)cc1,–,0.891 µM (active)
CC(=O)c1cnc2ccc(-c3cc(Cl)c(O)c(Cl)c3)nc2c1NC1CCC(CN(C)C)CC1 (stereo not drawn),–,0.501 µM (active)
COc1cc(N2CCC(N(C)C)CC2)ccc1Nc1ncc(Cl)c(Nc2ccccc2P(C)(C)=O)n1,–,8.91 µM (active)
Cc1nc2c(-c3cnc(N)nc3)nc(N3CCOCC3)nc2n1C(C)C,–,2 µM (active)
CC1=CC(=O)C[C@H]2[C@@H]1CC[C@@H](C)[C@]21CO[C@H](c2ccoc2)C1=O,-0.517% [at 38.5 µM],–
NS(=O)(=O)OC[C@@H]1C[C@@H](n2ccc3c(N[C@H]4CCc5ccccc54)ncnc32)C[C@@H]1O,–,708 nM (active) and 1 µM (active)
Cc1cc(C)c(S(=O)(=O)N(Cc2ccc(-c3cccc(S(C)(=O)=O)c3)cc2)Cc2ccc(C(F)(F)F)o2)c(C)c1,3.89%,–
CCc1nc(C(N)=O)c(Nc2ccc(N3CCC(N4CCN(C)CC4)CC3)c(OC)c2)nc1NC1CCOCC1,–,2.24 µM (active)
